Laboratory results reported in PubChem BioAssay (EPA / NIEHS).
Results filed as inconclusive are left out. Activity calls are given as the source filed them. The calls were made as follows: active = hit-call score of the fitted dose curve at least 0.9, where 1 is the maximum; inconclusive = response in the unintended direction; inactive = score below 0.9.

molecular target: Steroid hormone receptor ERR1 (Homo sapiens) (UniProt P11474); assay: ATG_ERRa_TRANS: Attagene TRANS-FACTORIAL HepG2 Assay for human Estrogen-Related Receptor alpha (ERRa) (AID 2282971); conditions: HepG2 Attagene TRANS reporter, ERRa transactivation
Sequence (P11474 whole entry, looked up): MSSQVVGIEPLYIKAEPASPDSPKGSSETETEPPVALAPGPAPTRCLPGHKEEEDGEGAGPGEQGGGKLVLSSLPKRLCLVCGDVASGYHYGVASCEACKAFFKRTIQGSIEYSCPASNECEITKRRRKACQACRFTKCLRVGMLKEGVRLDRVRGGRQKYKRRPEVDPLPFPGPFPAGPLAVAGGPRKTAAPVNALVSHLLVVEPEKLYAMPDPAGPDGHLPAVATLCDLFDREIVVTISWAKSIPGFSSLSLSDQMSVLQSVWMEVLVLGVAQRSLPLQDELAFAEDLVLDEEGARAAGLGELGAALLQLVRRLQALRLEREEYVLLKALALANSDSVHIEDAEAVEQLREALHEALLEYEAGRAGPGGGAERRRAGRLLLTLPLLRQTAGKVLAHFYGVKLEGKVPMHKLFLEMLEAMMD
Procedure: ATG_TRANS is a cell-based, multiplexed-readout assay that uses HepG2, a human liver cell line, with measurements taken at 24 hours after chemical dosing in a 24-well plate.ATG_ERRa_TRANS is one of 30 assay component(s) measured or calculated from the ATG_TRANS assay. It is designed to make measurements of mRNA induction, a form of inducible reporter, as detected with fluorescence intensity signals by Reverse transcription polymerase chain reaction (RT-PCR) and Capillary electrophoresis technology.Data from the assay component ATG_ERRa_TRANS was analyzed into 1 assay endpoint. This assay endpoint, ATG_ERRa_TRANS, was analyzed in the positive analysis fitting direction relative to DMSO as the negative control and baseline of activity. Using a type of inducible reporter, measures of mRNA for gain-of-signal activity can be used to understand the reporter gene at the transcription factor-level as they relate to the gene ESRRA. Furthermore, this assay endpoint can be referred to as a primary readout, because this assay has produced multiple assay endpoints where this one serves a reporter gene function. To generalize the intended target to other relatable targets, this assay endpoint is annotated to the nuclear receptor intended target family, where the subfamily is steroidal.
Human liver HepG2 cells are transiently transfected with multiple reporter transcription units (MRTUs) in 6-well plates using FuGene 6 reagent (Roche; 3 ml FuGene/1 mg DNA). The MRTU constructs are regulated by a cis-regulating element (promoter). […] A major difference between the CIS and TRANS system is that in CIS activities of endogenous TFs are measured, whereas the TRANS assay evaluates changes in activities of exogenous, chimeric NR-Gal4 proteins. […] At the end of 24 hour incubation, total RNA was isolated using TriZol reagent (Invitrogen). The isolated RNA is then reverse-transcribed using oligo(dT) primer and Mo-MLV reverse transcriptase (Invitrogen) with DNAse I (Ambion) treatment for 30 min. The one-tenth of the produced cDNA was amplified by PCR using Taq DNA polymerase (Invitrogen) and two reporter sequence-specific primers. The PCR products were fluorescently labeled by primer extension with 6-arboxyfluorescein (6-FAM) 5'-labeled reporter sequence-specific primer (2 min at 95 C, 20 s at 68 C and 10 min at 72 C) and these products were digested with 5U of HpaI (New England Biolabs) for 2h at 37 C. The fragments were purified using Qiaquick PCR columns (Qiagen), analyzed on an ABI 3130xL genetic analyzer (Applied Biosystems) with peak positions identified by using a set of X-rhodamine (ROX)-labeled MapMarker1000 molecular weight standards (BioVentures). The raw capillary electrophoresis data was processed using Attagraph software (Attagene).

| Compound | outcome |
| --- | --- |
| CC1=CCC(=O)O1 | inactive |
| COC(=O)c1ccc(C=O)cc1 | inactive |
| Nc1c(Br)cc([N+](=O)[O-])cc1Br | inactive |
| O=C=Nc1cccc2c(N=C=O)cccc12 | inactive |
| FC(F)(F)C(F)(F)C(F)(F)C(F)(F)C(F)(F)C(F)(F)C(F)(F)CCI | inactive |
| CCC(C)CO (stereo not given) | inactive |
| Oc1ccc2c(c1)CCC2 | inactive |
| O=C1c2ccccc2C(=O)c2c(Cl)cccc21 | inactive |
| NCC(F)(F)C(F)(F)C(F)(F)C(F)(F)C(F)(F)C(F)(F)F | inactive |
| F[Si-2](F)(F)(F)(F)F | inactive |
| CCOC(C=C(C)CCC=C(C)C)OCC | inactive |
| c1ccc(C[P+](c2ccccc2)(c2ccccc2)c2ccccc2)cc1 | inactive |
| OCCCC(F)(F)C(F)(F)C(F)(F)C(F)(F)C(F)(F)C(F)(F)C(F)(F)C(F)(F)F | inactive |
| CC(C)CC=C(C=O)c1ccccc1 | inactive |
| CCOC(=O)CC(=O)C(F)(F)C(F)(F)F | inactive |
| OCC(O)CC(F)(F)C(F)(F)C(F)(F)C(F)(F)C(F)(F)C(F)(F)C(F)(F)C(F)(F)F (stereo not given) | inactive |
| OCC(F)(F)C(F)(F)C(F)(F)C(F)(F)C(F)(F)C(F)(F)C(F)(F)C(F)(F)CO | inactive |
| Cc1cc(=O)[nH]c(C(C)C)n1 | inactive |
| O=C(F)C1(F)C(F)(F)C(F)(F)C(F)(F)C(F)(F)C1(F)F | inactive |
| O=S(=O)(O)CCC(F)(F)C(F)(F)C(F)(F)C(F)(F)C(F)(F)C(F)(F)C(F)(F)C(F)(F)F | inactive |

| Compound | outcome |
| --- | --- |
| O=S(=O)(OCC(F)(F)F)C(F)(F)C(F)(F)C(F)(F)C(F)(F)F | inactive |
| C[C@]12CC[C@H]3C(=CCc4cc(O)ccc43)[C@@H]1CCC2=O | inactive |
| COC(F)(C(F)F)C(F)(F)F (stereo not given) | inactive |
| C[Si](Cl)(Cl)CCC(F)(F)C(F)(F)C(F)(F)C(F)(F)C(F)(F)C(F)(F)F | inactive |
| N#CCCOCCC#N | inactive |
| O=c1cccc[nH]1 | inactive |
| NC(=O)C(F)(F)C(F)(F)C(F)(F)C(F)(F)C(N)=O | inactive |
| OC(O)C(F)(F)C(F)(F)F | inactive |
| Cc1ccc2c(c1)OCC(=O)CO2 | inactive |
| OCCCCl | inactive |
| O=C(O)CCC(F)(F)C(F)(F)C(F)(F)F | inactive |
| CC1=CC2C3C=CC(C3)C2C1C (stereo not given) | inactive |
| FC(F)(F)C(F)(F)C(F)(F)C(F)(F)C(F)(F)C(F)(F)CC[Si](Cl)(Cl)Cl | inactive |
| FC(F)(F)C(F)(F)C(F)(F)CC1CO1 (stereo not given) | inactive |
| C=C(C)C(=O)OCC(F)(F)C(F)(F)C(F)(F)C(F)F | inactive |
| O=c1[nH]cccc1O | inactive |
| CN(C(=O)C(F)(F)C(F)(F)C(F)(F)F)[Si](C)(C)C | inactive |
| OCC(F)(F)C(F)(F)C(F)(F)CO | inactive |
| NC(=O)C(F)(F)C(F)(F)C(F)(F)C(F)(F)C(F)(F)C(F)(F)C(F)(F)F | inactive |
| C=CC(=O)OCCC(F)(F)C(F)(F)C(F)(F)C(F)(F)F | inactive |
